Assay results reported in PubChem BioAssay (NCI).
The panel holds about 83,000 compounds, 20% with a hit somewhere; the sample as a whole holds those more often.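 Step 1: grow cells in 96-well plates. Step 2: add test compound at a single concentration. Step 3: incubate 48 h. Step 4: record percent growth.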 Values without a mark were called inactive. Active and inactive are the calls of the source. How the source made its calls: active means growth percent below 10; inactive means the rest.

Each compound was assayed on RPMI-8226 leukemia (assay: NCI-60 one-dose screen, 48 h (100 = growth as untreated, 0 = no growth, -100 = all killed)). Conditions: 10 µM unless noted.

Row | Structure (SMILES) | growth
1 | CSc1cccc(NC(=O)Nc2nc3c(C)cccc3s2)c1 | 60.7%
2 | O=C(O)c1cn(C2CC2)c2cc(N3CCN(Cc4nnc(Nc5ccccc5)o4)CC3)c(F)cc2c1=O | 106%
3 | O=C1CS/C(=N/c2nnc(-c3ccc(O)cc3)s2)N1 | 101%
4 | COc1ccc2c(c1)C1(C(=O)N2)C(C#N)=C(c2ccccc2)Nc2c1c(-c1ccccc1)nn2-c1ccccc1 (stereo not drawn) | 67.6%
5 | CCN1CCC[C@H]1c1cc(O)c2c(c1OC)C[C@H]1C[C@H]3[C@H](N)C(=O)C(C(N)=O)=C(O)[C@@]3(O)C(=O)C1=C2O | -18.8% (active)
6 | O=C(/C(=C/c1ccc([N+](=O)[O-])cc1)SCc1ccccc1)c1ccc(Cl)cc1 | -15.8% (active)

What follows are compounds tested on OVCAR-8 ovarian in the same assay as above. Conditions: 10 µM unless noted.

Row | Structure (SMILES) | growth
7 | CCOC(=O)c1cnn(-c2nc(-c3ccc(F)cc3)c(C#N)c(N3CCOCC3)n2)c1N | 100%
8 | Cc1c(O)c(=O)ccn1-c1nc2ccccc2s1 | 85.4%
9 | Nc1ccc(C2=NN(C(=O)c3cc(-c4ccc(Cl)cc4)nc4ccccc34)C(c3ccc(Cl)cc3)C2)cc1 (stereo not drawn) | 32.1%
10 | COc1ccc2nc(-c3ccc(OC)c(OC)c3)cc(-c3nnc(SCC(=O)Nc4ccc(C(C)=O)cc4)o3)c2c1 | 102%
11 | CNCc1cccc2c1OCCOCCOCCN(CCN1CCOCC1)S(=O)(=O)c1ccc(cc1)-c1cnc(N)c(n1)C(=O)N2 | 62.2%
12 | COc1cc(C2=NN(C(C)=O)C(c3cccc(Nc4ccnc5cc(C(F)(F)F)ccc45)c3)C2)cc(OC)c1OC (stereo not drawn) | 56.1%
13 | CC(C)CSc1nc(Nc2ccccc2)c(C#N)c(-c2ccc(F)cc2)n1 | 29.4%
14 | CNc1cccc2c1C(=O)c1cccc(N)c1C2=O | 64.5%
15 | NC(=O)c1ccc(C2C3=C(CCCC3=O)OC3=C2C(=O)c2ccccc2C3=O)cc1 (stereo not drawn) | -1.42% (active)
16 | C=CCn1c(SCC(=O)Nc2ccc(C(=O)/C=C/c3ccc(Cl)cc3)cc2)nnc1-c1cc(OC)c(OC)c(OC)c1 | 91.6%
17 | C=C1C(=O)O[C@H]2[C@H]1CC/C(C=Nc1c(N)cc(F)cc1Br)=C\CC[C@@]1(C)O[C@@H]21 | 78.4%
18 | COc1cc(-c2csc(NC(=O)Nc3ccc(Cl)cc3)n2)cc(OC)c1OC | 10.4%
19 | COc1ccc(C(=O)c2cc(OC)c(C)c(OC)c2)cc1OC(=O)CCl | 25.4%
20 | Nc1c(C(=O)Nc2cccc3ccccc23)sc2nc3c(cc12)COCC3 | 57.9%
21 | CN(C)C(CNc1oc(-c2cccc3ccccc23)nc1C#N)c1ccco1 (stereo not drawn) | 96.4%
22 | Cc1cnc(-c2ccc(-c3ccc(NC(=O)Nc4c(F)cc(F)cc4F)cc3F)c3c2C(=O)NC3)[nH]1 | 39%
23 | COc1ccc(-c2cc(C(=O)N3N=C(c4ccc(N)cc4)CC3c3ccc(OC)cc3)c3cc(OC)ccc3n2)cc1 (stereo not drawn) | 22.1%
24 | COc1cc([C@H](C)c2ccc3ccccc3c2)cc(OC)c1OC | 23.2%
25 | O=c1nc(-c2ccccc2)c2cc(-c3ccc(N4CCCC4)nc3)ccc2[nH]1 | 89.2%

Row | Structure (SMILES) | growth
26 | Cc1cccc2nc3c(n12)C(=O)C(=O)c1ccccc1-3 | 46.9%
27 | CC(=O)Nc1c(C(=O)Nc2ccccc2)sc2nc3c(cc12)C(OC(C)=O)CCC3 (stereo not drawn) | 105%
28 | CCN1CCN(c2ccc(NC(=O)Nc3nc4ccc(-c5ccccc5OC)cc4s3)cc2)CC1 | -52.5% (active)
29 | Cc1cc(Cl)cc(CN(Cc2ccccc2)Cc2c(O)ccc3ccccc23)c1O | 98.5%
30 | COC1=CC=CC2(OC)C3(O)CCCc4cccc(c43)N3C(=O)COC132 (stereo not drawn) | 99.2%
31 | C=C1C(=O)O[C@H]2[C@H]1CC/C(COC(=O)N1CCC[C@H]1C(=O)Nc1ccc(OC)c(C(N)=O)c1O)=C\CC[C@@]1(C)O[C@@H]21 | 44.4%
32 | Cc1cc(C)nc(NS(=O)(=O)c2ccc(Nc3ccc4c5c(n(CCCN(C)C)c(=O)c4c3)-c3ccccc3C5=O)cc2)n1 | 74.4%
33 | COc1cc(NC(=O)c2cc(O)c(C/C=C(\C)CCC=C(C)C)c(O)c2)cc2c1O[C@]1(C)CC[C@@H](O)C(C)(C)[C@H]1C2 | 23.5%
34 | CCCCCCN1C(=O)CN=C1Nc1ccc2cc3ccc(NC4=NCC(=O)N4CCCCCC)cc3nc2c1 | 73.9%
35 | Nc1ccc(C2=NN(C(=O)c3cc(-c4ccc(Cl)cc4)nc4ccccc34)C(c3ccccc3)C2)cc1 (stereo not drawn) | 37.5%
36 | CN(CCC#N)C(=O)Nc1ccccc1 | 102%
37 | C=C(C)[C@@H]1CC[C@]2(C(=O)OCCCC[P+](c3ccccc3)(c3ccccc3)c3ccccc3)CC[C@]3(C)[C@H](CC[C@@H]4[C@@]5(C)CC[C@H](OC(=O)C(Cl)Cl)C(C)(C)[C@@H]5CC[C@]43C)[C@@H]12 | -1.54% (active)
38 | CSc1cccc(NC(=O)Nc2nc3c(C)cccc3s2)c1 | 93.9%
39 | O=C(O)c1cn(C2CC2)c2cc(N3CCN(Cc4nnc(Nc5ccccc5)o4)CC3)c(F)cc2c1=O | 108%
40 | O=C1CS/C(=N/c2nnc(-c3ccc(O)cc3)s2)N1 | 109%
41 | COc1ccc2c(c1)C1(C(=O)N2)C(C#N)=C(c2ccccc2)Nc2c1c(-c1ccccc1)nn2-c1ccccc1 (stereo not drawn) | -10.9% (active)
42 | CCN1CCC[C@H]1c1cc(O)c2c(c1OC)C[C@H]1C[C@H]3[C@H](N)C(=O)C(C(N)=O)=C(O)[C@@]3(O)C(=O)C1=C2O | -0.399% (active)
43 | O=C(/C(=C/c1ccc([N+](=O)[O-])cc1)SCc1ccccc1)c1ccc(Cl)cc1 | 76.2%
